Measured values published in the supplement of paper PMC3334620.
In all, about 33,000 sequences were measured (“E-score (-0.5 to 0.5)”: median about -0.013, highest 2% from about 0.3 on). Only a selection was taken, and the highest values are over-represented in it overall.

Target: T1, Msn1 (UniProt P22148)
T1 sequence: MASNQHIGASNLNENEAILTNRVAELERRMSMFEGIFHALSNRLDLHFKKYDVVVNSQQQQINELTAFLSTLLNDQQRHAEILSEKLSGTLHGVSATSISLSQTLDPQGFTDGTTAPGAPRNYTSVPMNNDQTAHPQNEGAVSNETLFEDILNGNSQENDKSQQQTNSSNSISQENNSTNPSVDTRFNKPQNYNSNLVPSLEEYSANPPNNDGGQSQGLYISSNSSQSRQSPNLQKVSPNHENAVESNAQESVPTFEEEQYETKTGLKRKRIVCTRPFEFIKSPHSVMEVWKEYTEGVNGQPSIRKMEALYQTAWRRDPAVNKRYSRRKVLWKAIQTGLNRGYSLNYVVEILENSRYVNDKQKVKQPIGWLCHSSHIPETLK
Test: PBM E-score (8-mer binding enrichment) (E-score (-0.5 to 0.5)); higher = stronger / more preferred TF binding
Conditions: protein concentration: 200 nM; construct: GST-full length
In short: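 For each ungapped eight-base word taken together with its reverse complement, the Universal PBM Analysis Suite assigned an E-score. Binding data came from GST-tagged yeast transcription factors, applied at about 100-200 nM, on universal all-10-mer Agilent arrays made double-stranded by primer extension. Fluorescent anti-GST marked bound protein, and scans were normalised with masliner.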

Sequence	PBM E-score
CGTACCAA	0.182
ACCAGCCG	-0.0866
ATCGTCCA	-0.0991
ACCGGACT	0.0676
CACTTGTA	0.157
GAGGACAA	0.466
TATGTCAA	0.31
GCTTTTCC	-0.0951
CAAAACTG	0.127
CTTGTCCC	0.47
CTAGACAG	0.00829
TTGACAAA	0.266
ACTTAGCG	0.074
CCACCAAC	-0.0306
AATAATAT	0.33
AATCCAAG	0.0229
AAACATAT	0.258
GGACATCA	0.396
GAATGTGA	0.076
ATAAAGCC	-0.151
GCATCCAA	-0.225
AAACTCTC	-0.0224
ATGTCTCC	0.302
CGTGGGAA	-0.0248
CGTTTGTC	0.44

Sequence	PBM E-score
CGGACTTA	0.215
AGGTTAAC	-0.0876
GGACAACA	0.337
ACGGTCGG	-0.0232
AGGAATTC	-0.0844
GTGTCTCA	0.286
TCTAGACA	0.332
ACTGTACT	-0.00421
ACTGGACA	0.374
CTCATGTC	0.27
GATGACTA	-0.0556
AGGACTTC	0.243
AGCACATG	-0.0192
ACAGACCG	-0.128
ATGACGAA	0.0573
GGTGCTAC	-0.204
ACGTGTCT	0.16
GCCCTGCC	-0.296
CTCTGAGA	-0.0856
CGACATTC	0.332
ACCTAAGG	-0.14
ATAAGGAC	0.369
GGACATGA	0.467
GCGGTAGC	0.041
CAAGATAA	0.324

Sequence	PBM E-score
GAACTGAA	-0.00121
CTCTTGTA	0.035
CTGACAAG	0.161
ACGGACCT	0.0608
ATGTCACA	0.363
CATATTCC	0.0363
AAGTCCTC	0.244
GCGGGCAC	-0.0424
ACCCTTAT	-0.0336
TACTAATA	0.0704
CGGCGACA	0.0783
ATGTCATG	0.411
GATTGTAC	0.0546
AAGCCAAG	-0.237
CTGAGAAG	-0.24
AGGACATC	0.477
TAGGACCA	0.202
CCAAATGG	0.169
CTCCGACA	0.174
CCGTGTCG	0.00655
AATCTTGG	0.0184
GACATGCA	0.276
GCCGGACA	0.357
CCGAACGC	0.158
GAGCCCGA	-0.128

Sequence	PBM E-score
GCGCGCGC	0.333
ATATCCGG	0.11
ACAAAATA	0.188
GCTGCGTA	-0.124
ATACATAT	0.264
CTGGAAGC	-0.225
ACATACCG	0.114
TACATACA	0.207
GTCCGGAA	0.368
CGATACCG	-0.0866
CAAAGTGC	0.0233
TCAGGAAA	0.0903
AACAAATA	0.211
ACAAACGG	0.298
AAGTCCTG	0.292
GCTACCGA	-0.00569
ACTCTCCA	-0.0814
CTTGTATC	0.106
CCCCAATC	-0.222
ATTTGCCG	0.136
AGACAAGG	0.162
ACATAAAG	0.224
ATACATAA	0.21
TGGTACCA	-0.0646
CGGATGTA	0.0259

Sequence	PBM E-score
ATGTCTTG	0.35
GGTTTGCA	-0.172
GGTCAAAC	0.114
CGTACAAC	0.093
CGTTTGTA	0.189
CATTTGTA	0.36
AGGACAGG	0.28
CCCGACAC	-0.0956
AGGGGGCG	-0.416
TGCAGACA	0.33
GGTGTCCA	0.352
TGACATAA	0.364
CGACAAGC	-0.0394
ATTGTCGC	0.344
AACAAAAC	0.199
GTAGACGA	0.115
GGGAGCAC	-0.276
GCCTACAA	-0.0308
CTGGCAGC	-0.271
AATGGCCT	-0.164
CCACAATA	-0.105
ATCCTAAC	0.0664
CTAGACAA	0.305
AATAGGAC	0.387
ATCACAAT	-0.035

Sequence	PBM E-score
ACAATTGC	0.191
AAAAGTAT	0.17
TACCGGGA	0.148
CATTGCGA	-0.0316
AATGTGCG	-0.0792
CCCGGACA	0.425
ACATTAGC	0.147
CGATTAAA	0.0941
TTGTACAA	0.337
GTGCCTGA	-0.25
AATGACAT	0.42
AACAATTA	0.165
AATCGAGT	-0.0102
AACATTTA	0.252
ATCGTTTA	0.141
AAAAGTCT	0.269
ATCCGACA	0.128
CTGCGACC	-0.19
TCGACAGA	-0.101
ATCACGGA	0.136
CTCCGGGA	-0.0499
ATCCCGAT	0.125
GACGACAA	0.299
AATTCAGG	0.109
GCAAATTA	-0.0115

Sequence	PBM E-score
AAATGGAT	-0.0165
AATGTACG	0.274
AATGTTTC	0.105
ATTAAAAG	0.156
GCGGGTGA	-0.0547
AATATGTG	0.181
GACATAGA	0.36
GAGGGACA	0.447
TAGACACA	0.163
GCCCGTTA	-0.266
ACGAGGAC	0.324
AGATTGCC	-0.0449
AAAATGCT	0.0679
ATACATAC	-0.0367
GGATAGAC	-0.0706
ATGTCTAG	0.373
ACGAGCTC	-0.0205
GGCGAGGA	-0.0575
CGTGTGTC	0.0945
GATGGACA	0.443
AATGCCCC	-0.197
CATAAAAA	0.181
GCTTCCAA	-0.0663
ATGTGACG	-0.223
